# Records with an inconclusive call do not appear. Activity calls are given as the source filed them. Calls follow the shape of the dose curve; as a rule, active = well fitted activation curve with a large enough effect in the main read-out, with a control signal flat (not every such curve was filed as active); inconclusive = small, poorly fitted or top-dose-only effect, or effect the other way, or a change in a side signal; inactive = flat fitted curve, though single readings scatter.
# Molecular target: 3',5'-cyclic-AMP phosphodiesterase 4B (Homo sapiens) (UniProt Q07343)
# Experiment: qHTS Assay for Inhibitors of PDE-IV (AID 607); as to activation (PDE inhibition): % of control where 0% means no effect
# Conditions: HEK293 ACTOne CNG channel cells, membrane potential fluorescence; series mostly up to 22.9 µM; activation (PDE inhibition): at the top concentration
# Method in brief: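 ACTOne HEK293 cells carry a modified cAMP-gated CNG channel and express endogenous PDE4; plated 1000 cells/well, compounds up to 22.9 uM final. Membrane-potential dye fluorescence (ex 535/em 590) was read; parental cells received 10 uM forskolin + 100 uM RO 20-1724.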
# Potency is read from the fitted curve at half-maximal effect.
# Sequence of 3',5'-cyclic-AMP phosphodiesterase 4B (Homo sapiens) (Q07343 whole entry, looked up): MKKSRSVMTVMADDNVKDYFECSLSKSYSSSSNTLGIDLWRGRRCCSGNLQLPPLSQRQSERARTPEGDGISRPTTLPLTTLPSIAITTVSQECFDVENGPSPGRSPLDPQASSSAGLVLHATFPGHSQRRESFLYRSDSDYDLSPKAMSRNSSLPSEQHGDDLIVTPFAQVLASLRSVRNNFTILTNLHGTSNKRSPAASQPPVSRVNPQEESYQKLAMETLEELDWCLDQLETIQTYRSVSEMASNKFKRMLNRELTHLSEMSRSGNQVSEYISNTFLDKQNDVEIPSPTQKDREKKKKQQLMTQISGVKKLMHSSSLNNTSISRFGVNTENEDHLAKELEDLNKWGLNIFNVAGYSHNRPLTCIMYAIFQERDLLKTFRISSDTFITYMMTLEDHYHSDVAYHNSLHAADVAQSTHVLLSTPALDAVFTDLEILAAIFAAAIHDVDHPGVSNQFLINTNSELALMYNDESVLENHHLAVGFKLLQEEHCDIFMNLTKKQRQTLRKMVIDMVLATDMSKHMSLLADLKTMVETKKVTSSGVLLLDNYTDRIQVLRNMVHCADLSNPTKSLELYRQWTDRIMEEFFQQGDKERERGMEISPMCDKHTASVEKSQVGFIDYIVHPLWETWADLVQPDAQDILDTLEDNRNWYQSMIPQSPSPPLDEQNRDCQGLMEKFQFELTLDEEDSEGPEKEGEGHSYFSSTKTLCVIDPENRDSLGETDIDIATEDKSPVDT
Compound,Potency,activation (PDE inhibition)
NC/C=C\C(=O)O,inactive,–
O=S(=O)(c1cccc2c(Cl)cccc12)N1CCCNCC1,–,-0.448% (inactive)
CCCc1c(OCCCOc2ccc(OCC(=O)O)cc2)ccc(C(C)=O)c1O,–,3.05% (inactive)
O=[N+]([O-])c1cccc2c(Br)[nH]nc12,–,-21.1% (inactive)
CCSC(=N)N,–,-3.16% (inactive)
O=c1[nH]c2cc(Cl)ccc2c(O)c1-c1ccc(Oc2ccccc2)cc1,–,2.79% (inactive)
CCCCCCC/C=C\CCCCCCCCC(=O)O,–,2.13% (inactive)
N[C@@H](Cc1c[nH]c2ccccc12)C(=O)O,–,0.194% (inactive)
N=C(N)SCCc1cnc[nH]1,inactive,–
Nc1ncnc2c1ncn2C1CCCC1,–,5.77% (inactive)
CC[C@@H]1Cc2cc(O)ccc2C2=C1c1ccc(O)cc1C[C@H]2CC,–,0.453% (inactive)
CCCOC(=O)c1c(-c2ccccc2)nc(CC)c(C(=O)SCC)c1CCC,–,-17.4% (inactive)
COc1ccccc1N1CCN(CCCCN2C(=O)c3ccccc3C2=O)CC1,inactive,–
O=C(O)c1ccccc1Nc1ccccc1,–,-9.04% (inactive)
NC(N)=NC(N)=Nc1ccccc1,inactive,–
O=C(OCCN1CCOCC1)C1(c2ccccc2)CCCCC1,–,13.4% (inactive)
N#C/C(=C\c1ccc(O)c(O)c1)C(=O)NCCCNC(=O)/C(C#N)=C/c1ccc(O)c(O)c1,–,-4.77% (inactive)
O=[N+]([O-])c1cccc2cn[nH]c12,inactive,–
Cc1nc(N=Nc2ccc(S(=O)(=O)O)cc2S(=O)(=O)O)c(COP(=O)(O)O)c(C=O)c1O,inactive,–

Compound,Potency,activation (PDE inhibition)
CC(C)NC[C@H](O)COc1ccc(CC(N)=O)cc1,inactive,–
[Li+],–,5.03% (inactive)
CCn1c(=O)[nH]c2cc(Cl)c(Cl)cc21,inactive,–
CC(=O)N[C@@H](Cc1c[nH]c2ccccc12)C(=O)OCc1cc(C(F)(F)F)cc(C(F)(F)F)c1,inactive,–
CCCCCCCCCCC/C=C\C(C)(C)/C=C\CCCC(=O)O,–,-13.6% (inactive)
CCN(c1nc(N)c(C(=O)N=C(N)N)nc1Cl)C(C)C,–,21.2% (inactive)
OC1(c2ccc(Cl)cc2)CCN(Cc2c[nH]c3ccccc23)CC1,inactive,–
CN[C@H](CC(=O)O)C(=O)O,inactive,–
CCc1ccc2c(-c3cccc(Cl)c3)nc(=O)n(CC)c2n1,12 nM (active),–
Cc1nc(N=Nc2ccc(C(=O)O)cc2)c(COP(=O)(O)O)c(C=O)c1O,–,4.54% (inactive)
CC1CCN(CC[C@H]2CCCN2S(=O)(=O)c2cccc(O)c2)CC1,–,-29.9% (inactive)
CCN(CC)CCOC(=O)c1cc(Cl)c(N)cc1OC,–,10.1% (inactive)
O=C(O)c1cccnc1C(=O)O,–,-8.22% (inactive)
CCCCCC[C@@H]([C@@H](C)O)n1cnc2c(N)ncnc21,–,7.89% (inactive)
CCC(=O)N1CCN(C(=O)c2ccccc2)CC1,–,10.2% (inactive)
NCCCCN,–,0.826% (inactive)
Cc1ccc2c(c1)C(N1CCN(C)CC1)=Nc1cccnc1N2,–,0.202% (inactive)
CCCc1c(-c2ccc(O)cc2)nn(-c2ccc(O)cc2)c1-c1ccc(O)cc1,inactive,–
